A short description of assay [1]: yeast TOR pathway RPL19A-GFP modulators, primary screen, cell-based, S. cerevisiae, multiplex flow cytometry (AID 1862; in the data active means percent of DMSO control GFP below about 86%;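 further: lower values mimic rapamycin by blocking the RPL19A rise seen in DMSO cells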). Particulars: S. cerevisiae RPL19A-GFP strain, flow cytometry fluorescence, 3 h; at 10 µM; stronger effect = lower value.
Assay [2] is described as follows: modulators of MEP2-GFP levels in yeast, primary screen, S. cerevisiae, multiplex flow cytometry (AID 1867;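 active means GFP response, as percent of the DMSO control, above the screen-wide mean plus 3 SD, about 139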;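 further: median GFP channel fluorescence of barcode-gated MEP2-GFP cells measured by flow cytometry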). Particulars: S. cerevisiae MEP2-GFP strain, 3 h, at 10 µM, stronger effect = higher value, 100% means same as DMSO wells. (A flow cytometer gives signals particle by particle.)
Assay [3] in a line: modulators of CIT2-GFP expression in yeast, primary screen, S. cerevisiae, GFP fusion, multiplex flow cytometry (AID 1870;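 active means percent response above a set limit, the screen-wide mean plus 3 SD, cut at about 130% in these data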;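 further: barcoded CIT2-GFP strain pooled with four other GFP strains with rapamycin as positive control; median GFP fluorescence per well over plate mean of DMSO wells so 100% = DMSO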). Particulars: 3 h, at 10 µM, stronger effect = higher value.
The nature of assay [4]: modulators of LAP4-GFP expression in yeast, primary screen, S. cerevisiae, multiplex flow cytometry (AID 1873;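 active means GFP signal, as percent of the solvent control, above the screen mean plus 3 SD, about 149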). Particulars: 3 h, at 10 µM, stronger effect = higher value.
Assay [5] can be described thus: modulators of AGP1-GFP expression in yeast TOR pathway, primary screen, cell-based, multiplex flow cytometry, S. cerevisiae (AID 1887;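 active means GFP signal above the screen-wide mean plus 3 SD, that is over about 124.5% of the solvent control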;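 further: AGP1-GFP fusion strain of S. cerevisiae within a five-strain barcoded multiplex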). Particulars: 3 h, at 10 µM, stronger effect = higher value.
The nature of assay [6]: inhibitors of CD8+ T cell-vesicle binding, pilot screen, LFA-1/ICAM-1 modulator project, MLPCN validation set, flow cytometry (AID 2523;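 active means response below a set limit, under 55% cells CD8-positive and vesicle-bound, and CD8 cells' 90th-percentile brightness under 279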;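 on vesicle binding response: mean PE anti-B7-1 fluorescence of CD8+ cells relative to row control; 100% = QL9-loaded vesicles with DMSO vehicle in the same plate row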). Particulars: 2C mouse CD8+ T cells, at 7 µM, stronger effect = lower value; double positive events: measured here: CD8+/vesicle+ event percentage.
The target of assay [7] is Integrin beta-1 (Homo sapiens) + Integrin alpha-4 (Homo sapiens) (UniProt P13612+P05556). As to the kind of experiment: inhibition of HUTS-21 binding to VLA-4, pilot screen, VLA-4 allosteric modulator project, U937 cells, HUTS-21 mAb, flow cytometry, validation set (AID 2674).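 Further: antibody binding induced by the VLA-4 ligand LDV present at three times its Kd; 0% = LDV ligand with antibody and no compound and 100% = antibody without LDV.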 Particulars: HUTS-21 LIBS mAb binding, at 6.7 µM, stronger effect = higher value, binding induced by LDV ligand.

Assay [8] is described as follows: superoxide lowering in aged yeast cells, pilot screen, validation compound set (AID 2706;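 active means superoxide response below 65% of plate, a cut near 3 SD across the whole screen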;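 further: yeast exposed to compound for one week at 30 degrees C before staining; 100% = mean of all compound wells on the same plate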). Particulars: S. cerevisiae aging, superoxide DHE fluorescence; at 10 µM; stronger effect = lower value.
In assay [9] the target is Beta-adrenergic receptor kinase 1 (Homo sapiens) (UniProt P25098). Nature of the assay: GRK2 binders displacing RNA aptamer, biochemical, validation, human GRK2, bead flow cytometry (AID 488806;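 active means aptamer binding inhibition above 30%, about 3 SD of noise from non-fluorescent compounds; inactive means inhibition at or below 30%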). Particulars: bead-bound GRK2, FAM-aptamer displacement, at 10 µM, stronger effect = higher value.
The target in assay [10] is Beta-2 adrenergic receptor (Homo sapiens) (UniProt P07550). Nature of the assay: beta2AR agonists driving receptor internalization, pilot screen, cell-based, FAP fluorogen, flow cytometry, validation set (AID 504459;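 active means percent response above 42, roughly 3 SD of non-fluorescent test compounds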;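 further: agonist-driven loss of surface beta2AR via internalization measured by FAP dye flow cytometry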). Particulars: Am2.2-beta2AR cells, FAP surface receptor flow cytometry; at 10 µM; stronger effect = higher value.
The target of assay [11] is AP-2 complex subunit beta (Homo sapiens) (UniProt P63010). As to the kind of experiment: inhibitors of arrestin peptide binding to AP2, pilot screen, biochemical, validation set, GST-AP2 beads, flow cytometry (AID 504541;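 active means inhibition above 54%, about 3 SD of non-fluorescent compounds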;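 further: AP2 carries R879A mutation and is captured from E. coli lysate; bead-bound FITC arrestin peptide fluorescence measuring arrestin peptide binding to AP2; 0% = DMSO wells and 100% = excess unlabeled arrestin peptide control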). Particulars: FITC arrestin peptide, at 10 µM, stronger effect = higher value, AP2 beta2 appendage fragment, R879A mutant.
A short description of assay [12]: yeast V-ATPase proton transport modulators, S. cerevisiae, pHLuorin, HTS validation (AID 504600; in the data active means response above about 15%;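 further: plate controls were DMSO for no effect and reference compound for full effect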). Particulars: S. cerevisiae pHLuorin cytosolic pH, at 10 µM, stronger effect = higher value.
The subject of assay [13] is anti-desmoglein-3 scFv antibody binding to human DSG3. As to the kind of experiment: inhibitors of anti-DSG3 scFv binding to DSG3, pilot screen, biochemical, validation compound set, bead-based, flow cytometry (AID 588368;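 active means binding below the plate cutoff, the plate median minus 3 SD, with a reading above zero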;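 further: signal is the median channel fluorescence of bead-bound GFP antibody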). Particulars: Protein G beads, DSG3-Fc, scFv-GFP binding, at 10 µM, stronger effect = lower value.
Assay [14] can be described thus: inhibitors of fungal efflux pumps CDR1, CDR2, MDR1, pilot screen, validation compound set, multiplex, phenotypic (AID 588506;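 active means efflux inhibition above 0.42, the validation set average plus 4 SD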;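 further: Nile Red retained in cells so higher fluorescence means more efflux inhibition; 0 = negative control wells and 1 = enniatin B 25 µM full block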). Particulars: S. cerevisiae pump-expressing triplex, Nile Red efflux flow cytometry; at 10 µM; stronger effect = higher value; the pumps come from Candida albicans.
In assay [15] the target is ATP-binding cassette sub-family B member 6 (Homo sapiens) (UniProt Q9NP58). Nature of the assay: ABCB6 transporter inhibitors, pilot screen, K562-ABCB6 cells, flow cytometry, validation set (AID 588550;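 active means inhibition above the screen-wide mean plus 3 SD, about 51%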;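 further: 0% = DMSO wells and 100% = benzethonium chloride 70 µM positive control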). Particulars: K562-ABCB6 porphyrin accumulation, 1 h, at 10 µM, stronger effect = higher value.
Assay [16] in a line: promoters of myeloid differentiation in arrested cells, primary screen, cell-based, GFP/MAC1 double positive, flow cytometry, validation set (AID 588685;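 active means differentiation response of at least 50%, scaled between solvent and reference control, from cells with both markers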;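 further: compound exposure lasts four days before antibody staining and flow analysis; 0% = DMSO wells and 100% = 5 µM fulvestrant positive control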). Particulars: ER-HoxA9 marrow cells, stronger effect = higher value, normalized: vehicle 0, fulvestrant 100.

Five compounds from PubChem BioAssay can be followed below.

Results filed as inconclusive are left out. Activity calls are given as the source filed them.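 How the source made its calls, unless noted: active means inhibition above 50%, about 3 SD of the validation set; inactive means the rest.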

Chain of ATP-binding cassette sub-family B member 6 (Homo sapiens) (Q9NP58 whole entry, looked up): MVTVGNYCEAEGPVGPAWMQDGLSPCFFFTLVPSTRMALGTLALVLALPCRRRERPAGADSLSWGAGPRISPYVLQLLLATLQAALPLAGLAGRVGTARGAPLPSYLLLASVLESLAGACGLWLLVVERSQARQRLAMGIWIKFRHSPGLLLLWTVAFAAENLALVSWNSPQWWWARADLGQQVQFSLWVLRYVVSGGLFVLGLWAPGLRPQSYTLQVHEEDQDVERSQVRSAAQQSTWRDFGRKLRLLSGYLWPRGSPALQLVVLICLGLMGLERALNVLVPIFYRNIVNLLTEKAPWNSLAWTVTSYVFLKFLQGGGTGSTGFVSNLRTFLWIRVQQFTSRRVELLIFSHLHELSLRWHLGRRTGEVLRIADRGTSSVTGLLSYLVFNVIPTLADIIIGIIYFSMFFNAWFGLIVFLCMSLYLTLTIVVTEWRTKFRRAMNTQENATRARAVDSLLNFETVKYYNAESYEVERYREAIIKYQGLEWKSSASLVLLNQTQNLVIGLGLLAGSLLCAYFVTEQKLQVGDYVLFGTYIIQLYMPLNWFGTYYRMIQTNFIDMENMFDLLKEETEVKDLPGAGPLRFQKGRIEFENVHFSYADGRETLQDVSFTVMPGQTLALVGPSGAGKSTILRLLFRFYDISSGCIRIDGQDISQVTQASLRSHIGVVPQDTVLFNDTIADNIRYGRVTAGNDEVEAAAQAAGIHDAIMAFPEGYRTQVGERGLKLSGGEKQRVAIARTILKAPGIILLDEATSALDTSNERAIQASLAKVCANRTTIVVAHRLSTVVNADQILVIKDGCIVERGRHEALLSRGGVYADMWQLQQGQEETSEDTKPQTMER
Chain of Beta-adrenergic receptor kinase 1 (Homo sapiens) (P25098 whole entry, looked up): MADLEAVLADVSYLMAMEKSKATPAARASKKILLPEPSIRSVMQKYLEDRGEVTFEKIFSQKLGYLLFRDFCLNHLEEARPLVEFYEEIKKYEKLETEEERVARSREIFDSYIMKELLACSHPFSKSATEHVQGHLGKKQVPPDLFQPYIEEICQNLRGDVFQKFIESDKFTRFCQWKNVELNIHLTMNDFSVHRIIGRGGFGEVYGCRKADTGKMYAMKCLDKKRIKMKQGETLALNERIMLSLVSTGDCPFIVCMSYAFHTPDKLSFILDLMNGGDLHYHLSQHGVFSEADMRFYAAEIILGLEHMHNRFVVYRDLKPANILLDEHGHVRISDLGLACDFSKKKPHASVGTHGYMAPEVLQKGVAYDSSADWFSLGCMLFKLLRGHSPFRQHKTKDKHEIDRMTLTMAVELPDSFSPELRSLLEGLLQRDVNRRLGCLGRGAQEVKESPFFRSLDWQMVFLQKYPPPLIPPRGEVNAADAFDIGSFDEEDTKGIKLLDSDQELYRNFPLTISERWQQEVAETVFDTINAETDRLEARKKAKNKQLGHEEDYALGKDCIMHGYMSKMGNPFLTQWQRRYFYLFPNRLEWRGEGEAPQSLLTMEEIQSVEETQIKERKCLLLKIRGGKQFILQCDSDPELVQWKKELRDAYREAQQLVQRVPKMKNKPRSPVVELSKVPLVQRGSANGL
Chain of Integrin beta-1 (Homo sapiens) + Integrin alpha-4 (Homo sapiens) (P05556 whole entry, looked up): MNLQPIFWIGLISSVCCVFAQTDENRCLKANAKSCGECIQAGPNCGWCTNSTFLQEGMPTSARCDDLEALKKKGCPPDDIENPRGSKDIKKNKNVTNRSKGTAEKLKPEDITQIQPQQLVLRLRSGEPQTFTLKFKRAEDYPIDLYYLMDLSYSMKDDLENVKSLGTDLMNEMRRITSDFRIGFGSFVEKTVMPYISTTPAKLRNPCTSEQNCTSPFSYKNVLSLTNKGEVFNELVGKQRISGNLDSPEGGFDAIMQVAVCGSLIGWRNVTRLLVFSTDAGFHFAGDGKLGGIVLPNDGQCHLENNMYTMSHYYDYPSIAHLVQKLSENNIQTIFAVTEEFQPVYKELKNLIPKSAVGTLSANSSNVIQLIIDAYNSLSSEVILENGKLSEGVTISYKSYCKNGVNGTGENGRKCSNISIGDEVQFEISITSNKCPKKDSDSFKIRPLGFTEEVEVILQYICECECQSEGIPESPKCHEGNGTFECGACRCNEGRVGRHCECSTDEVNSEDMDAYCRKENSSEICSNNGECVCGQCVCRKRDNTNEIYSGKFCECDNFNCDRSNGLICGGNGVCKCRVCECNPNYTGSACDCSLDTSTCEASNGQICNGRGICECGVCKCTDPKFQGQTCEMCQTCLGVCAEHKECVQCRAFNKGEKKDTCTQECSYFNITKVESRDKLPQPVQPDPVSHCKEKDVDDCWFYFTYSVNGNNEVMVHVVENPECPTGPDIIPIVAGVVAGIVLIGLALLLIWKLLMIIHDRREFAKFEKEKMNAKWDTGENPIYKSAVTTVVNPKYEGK
Chain of Integrin beta-1 (Homo sapiens) + Integrin alpha-4 (Homo sapiens) (P13612 whole entry, looked up): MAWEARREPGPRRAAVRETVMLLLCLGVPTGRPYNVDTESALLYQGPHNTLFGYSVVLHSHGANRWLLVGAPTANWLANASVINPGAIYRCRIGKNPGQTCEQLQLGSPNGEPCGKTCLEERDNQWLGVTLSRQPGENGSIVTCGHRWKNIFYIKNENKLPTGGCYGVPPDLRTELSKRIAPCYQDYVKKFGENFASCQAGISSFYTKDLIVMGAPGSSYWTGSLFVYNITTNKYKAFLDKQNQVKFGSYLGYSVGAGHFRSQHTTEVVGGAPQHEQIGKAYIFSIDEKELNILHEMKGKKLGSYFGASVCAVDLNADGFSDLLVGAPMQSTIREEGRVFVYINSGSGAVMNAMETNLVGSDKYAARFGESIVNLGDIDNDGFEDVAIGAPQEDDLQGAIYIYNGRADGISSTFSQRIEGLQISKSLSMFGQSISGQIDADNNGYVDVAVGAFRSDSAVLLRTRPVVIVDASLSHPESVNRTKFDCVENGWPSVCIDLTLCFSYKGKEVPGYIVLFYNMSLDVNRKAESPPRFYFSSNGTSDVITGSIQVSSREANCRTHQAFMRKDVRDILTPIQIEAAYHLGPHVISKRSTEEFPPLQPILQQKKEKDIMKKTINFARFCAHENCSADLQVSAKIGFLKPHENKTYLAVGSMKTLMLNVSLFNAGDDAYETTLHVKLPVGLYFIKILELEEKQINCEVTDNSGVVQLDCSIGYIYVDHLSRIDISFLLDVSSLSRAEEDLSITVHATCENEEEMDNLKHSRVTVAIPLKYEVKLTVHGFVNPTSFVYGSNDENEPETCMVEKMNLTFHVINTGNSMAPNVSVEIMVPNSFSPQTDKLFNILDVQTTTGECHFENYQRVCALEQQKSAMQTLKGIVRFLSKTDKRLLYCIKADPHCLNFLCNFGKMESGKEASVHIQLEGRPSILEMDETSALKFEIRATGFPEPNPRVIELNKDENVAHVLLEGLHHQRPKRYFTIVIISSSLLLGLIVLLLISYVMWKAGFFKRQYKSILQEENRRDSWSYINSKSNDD
Chain of Beta-2 adrenergic receptor (Homo sapiens) (P07550 whole entry, looked up): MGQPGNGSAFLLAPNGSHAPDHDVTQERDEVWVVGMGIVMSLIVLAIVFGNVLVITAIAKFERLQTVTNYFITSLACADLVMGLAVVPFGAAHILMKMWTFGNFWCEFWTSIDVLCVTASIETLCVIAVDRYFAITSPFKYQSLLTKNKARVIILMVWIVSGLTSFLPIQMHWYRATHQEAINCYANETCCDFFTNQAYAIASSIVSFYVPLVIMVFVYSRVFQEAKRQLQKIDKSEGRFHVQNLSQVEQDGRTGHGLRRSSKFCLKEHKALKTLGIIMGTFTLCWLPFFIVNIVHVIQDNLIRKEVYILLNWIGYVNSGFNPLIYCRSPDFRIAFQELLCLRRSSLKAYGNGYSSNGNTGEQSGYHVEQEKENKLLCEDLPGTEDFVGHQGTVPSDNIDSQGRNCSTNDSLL
Chain of AP-2 complex subunit beta (Homo sapiens) (P63010 whole entry, looked up, the tested form may be a part, one chain of several): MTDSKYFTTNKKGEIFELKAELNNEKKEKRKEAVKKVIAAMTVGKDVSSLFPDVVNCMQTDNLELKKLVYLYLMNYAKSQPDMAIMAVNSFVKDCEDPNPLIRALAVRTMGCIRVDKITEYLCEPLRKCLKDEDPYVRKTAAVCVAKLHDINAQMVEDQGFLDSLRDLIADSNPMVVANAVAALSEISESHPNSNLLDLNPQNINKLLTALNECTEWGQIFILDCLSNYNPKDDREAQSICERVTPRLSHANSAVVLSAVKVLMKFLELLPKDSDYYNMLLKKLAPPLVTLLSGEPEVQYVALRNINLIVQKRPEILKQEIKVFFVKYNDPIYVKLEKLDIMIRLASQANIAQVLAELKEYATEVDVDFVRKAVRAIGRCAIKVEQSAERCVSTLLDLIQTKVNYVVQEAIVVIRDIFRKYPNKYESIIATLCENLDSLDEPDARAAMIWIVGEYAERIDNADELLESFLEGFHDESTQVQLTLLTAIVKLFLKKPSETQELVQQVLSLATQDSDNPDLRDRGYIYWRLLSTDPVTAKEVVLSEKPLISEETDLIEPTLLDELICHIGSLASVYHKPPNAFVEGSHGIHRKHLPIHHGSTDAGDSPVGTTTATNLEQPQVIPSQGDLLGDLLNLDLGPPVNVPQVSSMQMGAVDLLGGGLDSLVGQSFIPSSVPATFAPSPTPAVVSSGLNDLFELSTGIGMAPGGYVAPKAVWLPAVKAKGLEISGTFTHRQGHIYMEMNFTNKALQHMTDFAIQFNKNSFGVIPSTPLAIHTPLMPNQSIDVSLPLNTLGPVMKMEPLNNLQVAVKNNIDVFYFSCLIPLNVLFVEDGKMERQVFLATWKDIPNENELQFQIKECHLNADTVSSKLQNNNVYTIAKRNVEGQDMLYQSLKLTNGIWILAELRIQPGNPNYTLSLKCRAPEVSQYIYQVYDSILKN

The inhibition is the relative decrease from the control value, in per cent. For `COc1ccc2c(CC(=O)NCC3CCC(C(=O)O)CC3)cc(=O)oc2c1` (stereo not given), the percent of DMSO control GFP in assay [1] is 101% (inactive). The values for the GFP response vs DMSO in assay [2] and in [4] were 103% (inactive) and 101% (inactive), respectively. For the same compound, the percent response of DMSO control in [3] is 105% (inactive). In assay [5], the GFP response, % of DMSO was 107% (inactive). This compound also had a double positive events in [6] of 59.6%. The vesicle binding response in [6] is 116% (inactive). Also, the values for the inhibition in [7], in [11] and in assay [15] were -9.13% (inactive), -1.68% (inactive) and -1% (inactive), respectively. Moreover, the superoxide response (% of plate) in assay [8] is 111% (inactive). The aptamer binding inhibition in assay [9] is -2% (inactive). The response in assay [10] was -4.55% (inactive); in [12] it was 7.23% (inactive). Also, in [13], the binding (% of control) was 102% (inactive). In addition, the efflux inhibition (fraction of control) in [14] is 0.04 (inactive). The differentiation response in [16] is 4.2% (inactive).
Turning to `COc1ccccc1Oc1c(C)oc2c(CN3CCN(CCO)CC3)c(O)ccc2c1=O`, in assay [1], the percent of DMSO control GFP is 104% (inactive). For the same compound, the values for the GFP response vs DMSO in assay [2] and in [4] were 101% (inactive) and 98% (inactive), respectively. Also, in assay [3], the percent response of DMSO control is 109% (inactive). Besides, the GFP response, % of DMSO in assay [5] is 104% (inactive). Moreover, the double positive events in assay [6] was 58.7%. Besides, the vesicle binding response in assay [6] was 111% (inactive). Further, the inhibition is -11.8% (inactive) in assay [7], -2.65% (inactive) in assay [11] and -1% (inactive) in assay [15]. Further, the superoxide response (% of plate) in assay [8] was 96.1% (inactive). For the same compound, in [9], the aptamer binding inhibition is -1% (inactive). Moreover, the response is 6.51% (inactive) in assay [10] and 0.24% (inactive) in assay [12]. Besides, in assay [13], the binding (% of control) is 103% (inactive). Further, the efflux inhibition (fraction of control) in assay [14] is -0.14 (inactive). Besides, the differentiation response in assay [16] was 11.5% (inactive).
As for `O=C(Nc1cccc(C(=O)O)c1)/C(=C\c1ccccc1)NC(=O)c1ccccc1`, the percent of DMSO control GFP in assay [1] is 105% (inactive). The GFP response vs DMSO in [2] is 98.3% (inactive); in [4] it was 84.8% (inactive). The percent response of DMSO control in assay [3] is 106% (inactive). For the same compound, the GFP response, % of DMSO in [5] is 100% (inactive). In addition, the double positive events in assay [6] is 58.1%. Besides, the vesicle binding response in assay [6] was 150% (inactive). Further, the results for the inhibition in assay [7], in assay [11] and in assay [15] were -1.49% (inactive), 0.49% (inactive) and 15% (inactive), respectively. The superoxide response (% of plate) in assay [8] was 95.7% (inactive). The aptamer binding inhibition in assay [9] was 5% (inactive). The figures for the response in assay [10] and in assay [12] were -3.48% (inactive) and 0.44% (inactive), respectively. In addition, the binding (% of control) in assay [13] is 99% (inactive). Also, the efflux inhibition (fraction of control) in assay [14] is 0.14 (inactive). In addition, the differentiation response in [16] was 11% (inactive).
Regarding `O=C1CC(c2ccc(OCCCCCOc3ccc(C4CC(=O)NC4=O)cc3)cc2)C(=O)N1` (stereo not given), the percent of DMSO control GFP in assay [1] is 105% (inactive). Also, the GFP response vs DMSO was 98.3% (inactive) in assay [2] and 82.8% (inactive) in assay [4]. In assay [3], the percent response of DMSO control was 97.8% (inactive). The GFP response, % of DMSO in assay [5] was 92.9% (inactive). The double positive events in assay [6] worked out at 63.3%. The vesicle binding response in assay [6] was 1500% (inactive). Further, the inhibition in assay [7] is 15.1% (inactive); in [11] it was -7.1% (inactive); in assay [15] it was 11% (inactive). Further, in assay [8], the superoxide response (% of plate) is 95% (inactive). The aptamer binding inhibition in assay [9] is 3% (inactive). Moreover, the response was 4.67% (inactive) in [10] and 2.37% (inactive) in assay [12]. For the same compound, the binding (% of control) in assay [13] is 101% (inactive). In addition, the efflux inhibition (fraction of control) in assay [14] is 0.11 (inactive). Moreover, the differentiation response in assay [16] is 24.7% (inactive).
As to `COc1ccc(C(=O)c2oc3ccc(Br)cc3c2NC(C)=O)cc1`, in assay [1], the percent of DMSO control GFP was 90.9% (inactive). In addition, the GFP response vs DMSO is 122% (inactive) in [2] and 82% (inactive) in assay [4]. Moreover, the percent response of DMSO control in assay [3] was 112% (inactive). The GFP response, % of DMSO in assay [5] is 97.5% (inactive). This compound also yielded a double positive events in [6] of 61.7%. Besides, the vesicle binding response in assay [6] was 140% (inactive). Besides, the inhibition was 4.52% (inactive) in [7], 3.03% (inactive) in assay [11] and 8% (inactive) in [15]. Besides, in assay [8], the superoxide response (% of plate) is 104% (inactive). Further, the aptamer binding inhibition in [9] is 1% (inactive). Moreover, the values for the response in [10] and in assay [12] were -11.6% (inactive) and 3.34% (inactive), respectively. Besides, in assay [13], the binding (% of control) was 96.9% (inactive). Also, the efflux inhibition (fraction of control) in assay [14] is -0.02 (inactive). In addition, the differentiation response in assay [16] was -0.82% (inactive).
